Only some compounds are listed: those with a hit (about 1.2% of all), similar ones and a draw of the others.
Six1-Eya2 blk: qHTS Assay for Inhibitors of the Six1/Eya2 Interaction | AlphaScreen GST-Six1/His-Eya2 binding, biochemical; stronger effect = lower value | activity change, % (no concentration beside the values) | hit rate 0.56% among 360,000 | AID 651725, 2012; in the data active = activity change below about -65%; inconclusive = mostly about -30% to -63%
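GST-Six1 + His-Eya2 (5X stock: 250/500 nM); Tris pH 8.0, 300 mM NaCl, 0.05% BSA, 0.02% Tween 20; GSH donor/Ni acceptor beads; 1 h 37 °C dark; AlphaScreen readout.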
uPA generation: qHTS for Inhibitors of Cell Surface uPA Generation. cell surface uPA generation assay, qHTS. Potency, µM (titrated, usually from 38.3 µM), usual class: inhibitors. hit rate 0.31% among 330,000. AID 540303, 2011; active = well fitted inhibition curve with a large enough effect; inconclusive = small, poorly fitted or top-dose-only effect; inactive = no such curve, though single readings can be large or run the other way; tested in mouse RAW 264.7 cells; note: nearly all actives have a fitted effect of over 55% in size
L3MBTL1 inh: qHTS Assay for the Inhibitors of L3MBTL1 | Lethal(3)malignant brain tumor-like protein 1 (Homo sapiens), Q9Y468 | AlphaScreen L3MBTL1–H3K9me1 peptide binding | Potency, µM (doses to about 57.1 µM), actives largely listed as inhibitors | hit rate 0.66% among 230,000 | AID 485360, 2010; note: nearly all actives have a fitted effect of over 60% in size
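L3MBTL1 50 nM + b-AHA-H3(1-15)K9me1 75 nM, 30 min RT; compound added, 30 min RT; streptavidin donor/Ni-chelate acceptor beads 10 ug/mL each final, 30 min RT dark; AlphaScreen read.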
Eya2 phos inh: qHTS Assay for Inhibitors of the Phosphatase Activity of Eya2; Protein phosphatase EYA2 (Homo sapiens), O00167; recombinant Eya2, OMFP fluorescence dephosphorylation (OMFP is methylfluorescein phosphate); Potency, µM (titrated, usually from 76.9 µM), hits mostly inhibitors; hit rate 0.006% among 330,000; AID 488837, 2010
Target sequence (O00167 whole entry, looked up): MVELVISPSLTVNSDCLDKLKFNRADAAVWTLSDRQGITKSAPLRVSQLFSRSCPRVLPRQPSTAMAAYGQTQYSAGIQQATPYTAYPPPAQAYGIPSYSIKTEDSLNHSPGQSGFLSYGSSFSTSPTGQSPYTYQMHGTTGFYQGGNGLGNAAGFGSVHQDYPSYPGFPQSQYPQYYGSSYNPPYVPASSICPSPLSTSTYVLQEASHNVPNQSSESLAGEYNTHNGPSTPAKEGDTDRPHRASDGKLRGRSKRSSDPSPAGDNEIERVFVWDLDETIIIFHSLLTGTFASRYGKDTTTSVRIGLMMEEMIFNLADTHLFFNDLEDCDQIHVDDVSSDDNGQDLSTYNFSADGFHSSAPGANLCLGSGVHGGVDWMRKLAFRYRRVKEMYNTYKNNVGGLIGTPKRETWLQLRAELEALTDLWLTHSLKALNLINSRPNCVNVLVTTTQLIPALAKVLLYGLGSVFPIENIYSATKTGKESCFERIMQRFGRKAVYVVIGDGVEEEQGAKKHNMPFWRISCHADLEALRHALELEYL
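Eya2 protein (added as 0.2 uM solution) was preincubated with compound for 10 min at ambient temperature in 50 mM HEPES pH 7.5, 50 mM NaCl, 5 uM MgCl2, 0.05% BSA, 1 mM DTT. OMFP (added at 50 uM) then reacted 10 min; fluorescence read at 485/525 nm.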
USP2a block: qHTS Assay for Inhibitors of Ubiquitin-specific Protease USP2a Using CHOP2 as the Reporter | hit rate 0.01% among 330,000 | AID 463254, 2010 | USP2 core, Ub-CHOP2 coupled fluorogenic reporter, 485/531 | Potency, µM (highest dose often 38.3 µM), most hits filed as inhibitors
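Deubiquitinase activity read as fluorescence (485/531 nm) after Ub-CHOP2 cleavage activates the enterokinase reporter on its substrate; USP2 core 10nM, Ub-CHOP2 and substrate 25nM each, 30min compound preincubation then 60min RT; data normalized to NEM, curves fitted.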
CtBP-E1A inh: qHTS Assay for Inhibitors of the CtBP/E1A Interaction | CtBP / adenovirus E1A interaction (AlphaScreen) | AlphaScreen GST-E1A/His-CtBP binding, 1536-well; stronger effect = lower value | activity change, % (no concentration beside the values) | hit rate 0.49% among 340,000 | AID 651724, 2012; in the data active = activity change below about -65%; inconclusive = mostly about -30% to -63%
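Protein mix (5X: 125 nM each GST-E1A, His-CtBP) was incubated with pinned compound 2 h at 37 deg C in dark, in 50 mM Tris pH 8.0 buffer with 300 mM NaCl. Glutathione donor and nickel acceptor beads followed; AlphaScreen signal read after 1 h.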
Numbers stand for hits; – = inactive; ? = inconclusive; · = not tested or not shown; [ ] = dose if it differs, or a comment. Unless noted, calls come from the whole dose curve; as a rule, active = well fitted curve in the direction sought with a large enough effect; inconclusive = small, poorly fitted or top-dose-only effect, or another doubt; inactive = no such curve, though single readings can be large; an effect the other way counts as inactive or inconclusive.

SMILES	Six1-Eya2 blk	uPA generation	L3MBTL1 inh	Eya2 phos inh	USP2a block	CtBP-E1A inh
COc1ccccc1/C=N/NC(=O)c1cccc(OC(F)(F)C(F)F)c1	–	–	–	–	–	–
COc1cc(/C=C/[N+](=O)[O-])ccc1OC(=O)/C=C/c1ccc(F)cc1	?	–	–	–	–	-90
Cc1ccc2c(c1)COc1c3ccc(C(=O)N[C@@H](C)CO)cc3nn1-2	–	4.5µM	·	–	–	–
Cn1ccc2cc(-c3ccc4ncnc(NCc5cccnc5)c4c3)ccc21	·	·	–	–	–	·
CCOC(=O)c1ccc(NC(=S)N(CCCN2CCCC2)Cc2ccco2)cc1	–	–	35µM	–	–	–
COc1cc(N2CCCC2)c(OC)cc1/C=C(/C#N)c1cccc(F)c1	-72	–	·	–	–	?
Cc1ccc2c(c1)COc1c3ccc(C(=O)NC(C)C)cc3nn1-2	–	7.1µM	·	–	–	–
CCOc1ccc(NC(=O)c2ccccn2)cc1	–	1.6µM	–	–	–	–
CC1=NN(c2ccccc2)C(=O)/C1=C/C=C/c1ccccc1	–	–	?	–	–	–
COc1ccc(OC)c2sc(NC(=O)CCS(=O)(=O)c3ccccc3)nc12	–	7.1µM	·	·	·	–
Cc1cccn2cc(CCNS(=O)(=O)c3cccs3)nc12	–	–	·	–	–	–
Oc1cccc2ccc(Nc3ccccn3)nc12	-91	–	?	–	–	-100
COc1ccc(N2CCN(C(=O)COC(=O)c3ccc(CSC)o3)CC2)cc1	–	–	–	–	–	–
COc1ccc(-c2cn3ccccc3n2)cc1	–	2µM	–	–	–	–
NC(Cc1ccc(F)cc1)c1csc(Nc2ccc(C(=O)NCCCO)cn2)n1 (centres undefined)	-67.6	·	·	·	·	-72.1
Cc1nc(C)c(C(=O)Nc2nc3c(C)cccc3s2)o1	–	·	20µM	–	–	–
Cc1ccc(N2C(SCC(=O)O)=NC(=Nc3cccc(C)c3)C23CCCC3)cc1	–	–	·	–	–	–
C/C(=N\NC(=O)C(C)Oc1ccc([N+](=O)[O-])cc1)c1ccccn1 (centres undefined)	-88	·	–	–	–	-94
O=C(COc1ccccc1[N+](=O)[O-])Nc1cccc(Cl)c1N1CCOCC1	–	10µM	·	–	–	–
Cc1ccc(N2C(=O)CC(Sc3nc(C)cc(C)n3)C2=O)cc1 (centres undefined)	–	5µM	–	–	–	·
Cc1ccc(Sc2ccc(NC(=O)CCl)cc2)cc1C	–	12.6µM	–	–	–	–
CCN(CC)C(=O)C(=O)Nc1ccc(OC)c(Cl)c1	–	–	–	?	–	–
CC(C)(C)c1cc(C(=S)N2CCCC2)cc(C(C)(C)C)c1O	–	–	–	–	–	·
Cc1ccc(C#CC[N+]2(CC#Cc3ccc(C)cc3)CCCCC2)cc1	–	7.08µM	–	–	–	–
COc1cc2c(cc1OC)-c1cc(Nc3cccc(F)c3)nc(=O)n1CC2	-79	–	·	–	–	–
SMILES	Six1-Eya2 blk	uPA generation	L3MBTL1 inh	Eya2 phos inh	USP2a block	CtBP-E1A inh
O=C(c1ccc2ccccc2c1O)N1CCCCC1	–	·	·	·	·	–
CCOC(=O)c1[nH]cnc1N=Nc1c(O)ccc2ccccc12	-81.5	–	–	–	–	-70.4
O=c1cc(-c2ccccc2)[nH]c2cc(Cl)ccc12	–	0.045µM	–	–	–	·
CCOC(=O)C1(Cc2ccc(OC)cc2)CCN(C(=O)CCn2cccn2)CC1	–	–	–	–	–	–
COc1cccc(CN(C)C(=O)/C=C/c2ccc(S(=O)(=O)N3CCCCCC3)cc2)c1	–	–	·	–	–	–
Cc1ccc(-c2cc(C(=O)N3CCN(c4ccc(O)cc4)CC3)c3ccccc3n2)cc1	?	10µM	–	–	–	·
CC(NC(=O)Cc1ccc(S(=O)(=O)N2CCOCC2)s1)c1ccc(Cl)cc1Cl (centres undefined)	–	–	·	·	·	–
CCOC(=O)CCCCC(=O)c1[nH]c(=O)[nH]c1CSc1nc(C)cc(=O)[nH]1	–	–	7.94µM	–	–	–
O=C1NCCCC1C(=O)N/N=C/c1ccc([N+](=O)[O-])cc1 (centres undefined)	–	–	·	?	–	·
CC1CCc2c(sc(NC(=O)/C=C/c3cccs3)c2C(=O)O)C1 (centres undefined)	–	10µM	·	–	–	–
CN1C(=O)C(C)(C)c2cc(S(=O)(=O)N3CCCC(C(=O)NCc4ccc(Cl)cc4)C3)ccc21 (centres undefined)	–	–	–	–	–	–
CN(Cc1ccccc1)C(=O)c1cccc(NC(=O)Cc2cccc(NC(=O)C3CCN(C(=O)c4ccccc4)CC3)c2)c1	–	–	·	·	·	–
Cc1cc(C(=O)N/N=C/c2cc(Cl)cc([N+](=O)[O-])c2O)n[nH]1	?	–	–	–	–	-80.9
NS(=O)(=O)c1cccc(NC(=O)COC(=O)CC2Sc3ccccc3NC2=O)c1 (centres undefined)	–	–	–	–	–	–
C[C@@H](CO)NC(=O)c1ccc2c3n(nc2c1)-c1ccc(Cl)cc1CO3	–	4.5µM	·	–	–	–
Cc1[nH]c2ccccc2c1C(=O)CCl	–	8.9µM	–	–	–	·
CCOc1ccccc1/C=N/Nc1nc2c(N)ncnc2n1[C@H]1O[C@@H](CO)[C@H](O)[C@@H]1O	–	–	–	–	–	·
COc1ccc(CNC(=O)C2CCN(S(=O)(=O)c3ccc4nc5c(c(C(=O)O)c4c3)CC(C)CC5)CC2)cc1 (centres undefined)	-73	–	·	–	–	-82
O=c1[nH]c(-c2ccccc2)nc(-c2ccccc2)c1Cl	–	–	·	·	·	–
Oc1ccc2ccccc2c1N=Nc1ccccn1	-84.2	–	10µM	–	–	-73.2
O=C(NCc1ccccc1)C(c1ccc(-c2ccccc2)cc1)n1c(=O)c(-c2cc3ccccc3[nH]2)nc2ccccc21 (centres undefined)	–	·	·	·	·	–
Cc1ccc(OCCNC(=O)c2ccc(NC(=O)CC3SC(N4CCCC4)=NC3=O)cc2)cc1 (centres undefined)	–	–	–	–	–	–
C/C(=N\N1C(=O)c2ccccc2NC1c1ccccc1)c1ccccc1O (centres undefined)	–	–	–	–	–	·
COc1ccccc1NC(=O)CSc1ccc2nnc(-c3cccnc3)n2n1	-70	–	–	–	–	-77
CCn1c(SCC(=O)N2CCC(C)CC2)nc2c1c(=O)n(C)c(=O)n2C	–	–	·	–	–	–
COc1cc2ccccc2cc1C(=O)N1CC(C)CC(C)C1 (centres undefined)	–	–	·	–	–	–
CCOC(=O)Nc1ccc2c(c1)C(=NNC(N)=S)c1ccccc1-2	-79	–	·	·	·	-65
O=C(Oc1ccc(C(=S)N2CCOCC2)cc1Cl)c1ccccc1F	–	–	–[2.29 µM]	–	–	·
